Among the data in PubChem BioAssay (Tox21) are Potency, outcome and activity change, positive = activation values, retold here.

Assay [1] is described as follows: qHTS assay to identify small molecule antagonists of the estrogen related receptor (ERR) signaling pathway from Tox21 library - cell viability counter screen (AID 1224834). Note: nearly all actives have a fitted effect of over 30% in size. The method, boiled down:
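Seeded ERR cells were rested 6 h at 37 C/5% CO2 before compounds, positive and negative controls or DMSO were added. Incubation continued for 17.5 h, and viability was then quantified by CellTiter-Fluor fluorescence.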

Assay [2] deals with Luciferin 4-monooxygenase (Photinus pyralis) (UniProt P08659). Briefly: qHTS assay to identify small molecule inhibitors of firefly luciferase (AID 1224835). Note: nearly all actives have a fitted effect of over 25% in size. Note: potency is the fitted concentration of half-maximal effect. The gist of the method: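 Quantitative HTS format; KM concentrations of both substrates. Purified P. pyralis FLuc activity quantified from luminescence images.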
Luciferin 4-monooxygenase (Photinus pyralis), sequence (P08659 whole entry, looked up): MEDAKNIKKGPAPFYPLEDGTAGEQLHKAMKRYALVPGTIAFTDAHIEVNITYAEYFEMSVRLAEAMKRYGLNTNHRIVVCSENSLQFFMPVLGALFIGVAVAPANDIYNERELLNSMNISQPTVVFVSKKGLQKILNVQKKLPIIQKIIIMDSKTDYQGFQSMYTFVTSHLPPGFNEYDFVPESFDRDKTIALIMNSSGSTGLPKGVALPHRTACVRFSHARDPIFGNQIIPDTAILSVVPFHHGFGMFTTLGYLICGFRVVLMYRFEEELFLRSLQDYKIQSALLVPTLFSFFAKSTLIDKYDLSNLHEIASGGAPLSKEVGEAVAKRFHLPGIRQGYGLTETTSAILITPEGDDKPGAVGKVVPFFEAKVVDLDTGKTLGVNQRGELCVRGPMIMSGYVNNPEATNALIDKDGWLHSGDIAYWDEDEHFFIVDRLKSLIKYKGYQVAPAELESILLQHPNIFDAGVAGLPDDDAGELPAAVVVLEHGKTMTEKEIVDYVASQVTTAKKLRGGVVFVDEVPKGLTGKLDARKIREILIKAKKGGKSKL
Assay [3] in a line: qHTS assay to identify small molecule agonists of the constitutive androstane receptor (CAR) signaling pathway - cell viability counter screen (AID 1224836). Note: nearly all actives have a fitted effect of over 45% in size. The method, boiled down:
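Multiplexed viability check: HepG2-CYP2B6-hCAR cells, 15-point compound dosing, 0.75 uM PK11195 final, 23 h at 37 C, CellTiter-Fluor fluorescence.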
A general note: Quantitative high-throughput screening tests each substance at several concentrations.

The target in assay [4] is Nuclear receptor subfamily 1 group I member 3 (Homo sapiens) (UniProt Q14994). In words: qHTS assay to identify small molecule antagonists of the constitutive androstane receptor (CAR) signaling pathway (AID 1224838).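 Note: HepG2 cells stably expressing hCAR with CYP2B6 luciferase reporter stimulated by CITCO; nearly all actives have a fitted effect of over 40% in size.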 The method, boiled down: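 Human hepatoma HepG2 cells expressing hCAR and a CYP2B6 promoter (2.2 kb) luciferase construct; compound titration (15 points) with 50 nM CITCO final, 24 h at 37 C/5% CO2; luminescence via ONE-Glo after 30 min at room temperature.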
Nuclear receptor subfamily 1 group I member 3 (Homo sapiens), sequence (Q14994 whole entry, looked up): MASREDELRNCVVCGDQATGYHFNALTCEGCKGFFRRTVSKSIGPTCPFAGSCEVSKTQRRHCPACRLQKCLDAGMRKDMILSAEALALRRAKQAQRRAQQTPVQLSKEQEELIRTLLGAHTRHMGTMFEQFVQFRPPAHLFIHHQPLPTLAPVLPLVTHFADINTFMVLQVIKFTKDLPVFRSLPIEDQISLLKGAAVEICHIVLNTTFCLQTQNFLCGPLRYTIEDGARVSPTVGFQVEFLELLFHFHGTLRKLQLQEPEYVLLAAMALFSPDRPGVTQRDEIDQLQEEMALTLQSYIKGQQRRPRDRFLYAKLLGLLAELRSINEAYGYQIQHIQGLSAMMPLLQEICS

For assay [5] the target is unchanged. Briefly: qHTS assay to identify small molecule agonists of the constitutive androstane receptor (CAR) signaling pathway (AID 1224839).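 Note: HepG2 cells stably carrying human CAR and a CYP2B6 luciferase reporter; nearly all actives have a fitted effect of over 15% in size.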 The gist of the method: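 Using human hepatoma HepG2 cells engineered with hCAR and a CYP2B6-2.2kb reporter, 15-concentration compound series were incubated 24 h alongside PK11195 at 0.75 uM final, with luminescence quantified afterwards.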

Assay [6] in a line: qHTS assay to identify small molecule antagonists of the estrogen related receptor signaling pathway with the pleiotropic PPARgamma coactivator (PGC) from Tox21 10K library - cell viability counter screen (AID 1224840; active = well fitted cell-killing curve with a large enough effect in the repeat runs, not every such curve was filed as active; note: nearly all actives have a fitted effect of over 40% in size). The gist of the method: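 Seeded PGC/ERR cells (2,000/well, 6 h, 37 C/5% CO2) get compound by pin tool; 17.5 h incubation at 37 C; CellTiter-Fluor added, 30 min, fluorescence measured.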

The nature of assay [7]: qHTS assay to identify small molecule antagonists of the estrogen related receptor signaling pathway with the pleiotropic PPARgamma coactivator (PGC) from Tox21 10K library (AID 1224841; call rule not given here; note: actives are mostly falling curves and most rising ones were filed inactive; nearly all actives have a fitted effect of over 50% in size). The gist of the method: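 Test chemicals dissolved in DMSO were applied to pre-incubated (6 h) PGC/ERR cells at 2,000 cells/well for an 18 h, 37 C treatment; reporter luminescence was then read using One-Glo.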

Assay [8] is described as follows: qHTS assay to identify small molecule agonists of the estrogen related receptor signaling pathway with the pleiotropic PPARgamma coactivator (PGC) from Tox21 10K library (AID 1224842). Note: nearly all actives have a fitted effect of over 15% in size. The gist of the method: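 PGC/ERR reporter cells (NTP line) were seeded 2,000 per well, rested 6 h at 37 C/5% CO2, then pin-dosed with compounds in DMSO for 18 h at 37 C; luciferase read by One-Glo luminescence after 30 min at room temperature.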

For assay [9], the target named is Thyrotropin receptor (Homo sapiens) (UniProt P16473). Briefly: qHTS assay to identify small molecule agonists of the thyroid stimulating hormone receptor (TSHR) signaling pathway (AID 1224843; calls by dose curve; note: nearly all actives have a fitted effect of over 45% in size). The gist of the method: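 Compounds are titrated over 15 concentrations, in triplicate, onto TSHR-HEK293 cells seeded at 800/well. Plates sit 30 min at room temperature before cAMP-d2 and anti-cAMP cryptate are added; signal is read after a further hour.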
Thyrotropin receptor (Homo sapiens), sequence (P16473 whole entry, looked up): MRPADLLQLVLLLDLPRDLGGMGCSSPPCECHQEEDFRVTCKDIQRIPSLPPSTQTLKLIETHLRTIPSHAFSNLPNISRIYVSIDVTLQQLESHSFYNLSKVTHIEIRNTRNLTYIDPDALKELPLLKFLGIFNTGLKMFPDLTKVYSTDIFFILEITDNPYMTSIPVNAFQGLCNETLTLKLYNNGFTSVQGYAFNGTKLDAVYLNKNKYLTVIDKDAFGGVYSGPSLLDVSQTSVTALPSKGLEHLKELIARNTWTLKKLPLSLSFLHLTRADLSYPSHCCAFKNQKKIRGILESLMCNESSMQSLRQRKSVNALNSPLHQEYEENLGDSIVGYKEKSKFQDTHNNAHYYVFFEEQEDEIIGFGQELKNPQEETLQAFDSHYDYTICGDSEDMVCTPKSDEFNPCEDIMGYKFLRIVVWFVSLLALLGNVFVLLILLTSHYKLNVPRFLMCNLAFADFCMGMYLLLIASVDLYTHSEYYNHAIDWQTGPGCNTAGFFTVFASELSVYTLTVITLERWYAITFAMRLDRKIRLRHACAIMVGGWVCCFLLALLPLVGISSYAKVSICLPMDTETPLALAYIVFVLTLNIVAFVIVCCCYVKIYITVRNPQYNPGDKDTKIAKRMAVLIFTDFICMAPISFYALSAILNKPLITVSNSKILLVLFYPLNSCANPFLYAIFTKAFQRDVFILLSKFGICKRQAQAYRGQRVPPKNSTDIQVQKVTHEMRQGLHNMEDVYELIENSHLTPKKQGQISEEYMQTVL

Assay [10] is described as follows: qHTS assay to identify small molecule agonists of the hypoxia (HIF-1) signaling pathway - cell viability counter screen (AID 1224844; calls by dose curve; note: nearly all actives have a fitted effect of over 50% in size). The gist of the method: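 HRE-bla ME-180; 0.5% dFBS; cpd 17 h, 37C, 5% CO2; CellTiter-Glo lum., 30 min RT, post-FRET read, same wells.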
Assay [11] in a line: qHTS assay to identify small molecule agonists of H2AX (AID 1224845; active = well fitted activation curve with a large enough effect in the signal ratio in the repeat runs, not every such curve was filed as active; the % refers to the signal ratio). The gist of the method:
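Wild-type CHO-K1 cells plated overnight, then exposed 3 hr at 37C to compounds at 15 concentrations (0.76% DMSO). Lysed, then HTRF anti-pH2AX(S139)-cryptate/anti-H2AX-d2 detection after 24 hr at room temperature; emissions 665 and 620 nm.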

Assay [12] in a line: qHTS assay to identify small molecule agonists of the hypoxia (HIF-1) signaling pathway (AID 1224846; active = well fitted activation curve with a large enough effect in the signal ratio in the repeat runs, not every such curve was filed as active; the % refers to the signal ratio). The gist of the method:
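Reporter induction in HRE-bla ME-180 cells is taken as agonism: cells sit 5 hrs after plating, receive compounds or DMSO only, incubate 17 hrs at 37C under 5% CO2, and are loaded with CCF4-AM for beta-lactamase FRET measurement.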

Assay [13] in a line: qHTS assay to identify small molecule agonists of H2AX - cell viability counter screen (AID 1224847; calls by dose curve; note: top concentration of the series differs between compounds; nearly all actives have a fitted effect of over 30% in size). The method, boiled down: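 After overnight plating of 1000 CHO-K1 cells per well, a 15-concentration compound series was applied for 3 hr at 37C. Luminescence from CellTiter-Glo, read following 30 min at room temperature, reflected cell viability.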
Assay [14] in a line: qHTS assay to identify small molecule antagonists of the estrogen related receptor (ERR) signaling pathway from Tox21 library (AID 1224848). Note: nearly all actives have a fitted effect of over 50% in size. The method, boiled down: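 First, 2,000 ERR cells per well were plated and held 6 h at 37 C/5% CO2. Next, compounds in DMSO were pinned in and left 18 h at 37 C. Finally, ONE-Glo was added and luminescence read after 30 min at room temperature.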

Assay [15] is described as follows: qHTS assay to identify small molecule agonists of the estrogen related receptor (ERR) signaling pathway from Tox21 library (AID 1224849; calls by dose curve; note: nearly all actives have a fitted effect of over 15% in size). The settings on record: ERR reporter cell line, ONE-Glo luciferase, 18 h. The gist of the method:
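Tox21 compounds tested for ERR agonism in an NTP reporter cell line: 18 h treatment at 37 C, then ONE-Glo luminescence.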

A short description of assay [16]: qHTS RealTime-Glo MT Cell Viability Assay in HepG2 cells - 24 hour (AID 1224867). Note: nearly all actives have a fitted effect of over 50% in size. The method, boiled down:
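Real-time, nonlytic viability: 600 HepG2 cells/well mixed with NanoLuc enzyme plus prosubstrate; 5 h settle, compound (DMSO) added by pintool; luminescence monitored over 40 h at 37 C.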

Assay [17] is described as follows: qHTS RealTime-Glo MT Cell Viability Assay in HEK293 cells - 32 hour (AID 1224868). The method, boiled down:
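Cells + reagent dispensed (600 cells/well, HEK293) → 5 h at 37 C/5% CO2 → 23 nL compound in DMSO pinned → 40 h at 37 C → luminescence read at 0, 8, 16, 24, 32, 40 h.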

Assay [18] in a line: A CellTox Green Cytotoxicity Assay to monitor cytotoxicity in HEK293 cells - 0 hour (AID 1224869). Note: nearly all actives have a fitted effect of over 50% in size. The method, boiled down:
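Tox21 screen in HEK293: membrane-impermeant cyanine dye fluoresces on binding dead-cell DNA; compound pinned 5 h post-seeding, plates held at 37 C, signal read repeatedly through 40 h.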

Assay [19] is described as follows: qHTS RealTime-Glo MT Cell Viability Assay in HepG2 cells - 40 hour (AID 1224870). Note: nearly all actives have a fitted effect of over 50% in size. The method, boiled down: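 HepG2 cells mixed with RealTime-Glo MT reagents (NanoLuc plus cell-permeant prosubstrate) were seeded at 600 cells/well, incubated 5 h at 37 C/5% CO2, then pinned with compounds in DMSO; nonlytic luminescence tracked viability during 40 h treatment.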
Assay [20] is described as follows: qHTS assay to identify small molecule antagonists of the constitutive androstane receptor (CAR) signaling pathway - cell viability counter screen (AID 1224837). Note: nearly all actives have a fitted effect of over 45% in size. The method, boiled down: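 To flag cytotoxic false antagonists, HepG2 hCAR/CYP2B6-2.2kb cells were treated 23 hr with 15-concentration compound series and 50 nM CITCO at 37 C/5% CO2; CellTiter-Fluor fluorescence was the measured end point.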

The structures appear in SMILES notation. Several values for one entry are separate records, joined by “and”; a condition that tells them apart may be missing. Identical values can stand only once. Inconclusive results are not listed. Activity calls are given as the source filed them. Unless noted, calls come from the whole dose curve; as a rule, active = well fitted curve in the direction sought with a large enough effect in the repeat runs; inconclusive = weak or mixed curves; inactive = no such curve, though single readings can be large; an effect the other way counts as inactive or inconclusive.
% is set by controls: 0 for no effect and ±100 for the full control effect.

As for `CCO[Si](CCCNC(N)=O)(OCC)OCC`, the Potency result in assay [1], in assay [2], in [3], in [4], in assay [5] and in assay [6] was “inactive” each time. Also, the Potency result in assay [7], in [8], in [9], in assay [10], in [11] and in [13] was “inactive” each time. Moreover, the Potency result in assay [14], in assay [16], in assay [17], in assay [18] and in assay [19] was “inactive” throughout. The outcome in assay [12] was inactive. Further, the activity change, positive = activation in assay [15] (at 92.4 µM (top of the series)) was 8.59% (inactive) and 5.1% (inactive).
As for `Brc1nc2ccccc2s1`, the Potency result in [1], in [20], in assay [4], in assay [5], in assay [6] and in assay [9] was “inactive” each time. Besides, the Potency entry in [10], in [11], in [13], in assay [16], in assay [17] and in [18] was “inactive” throughout. For the same compound, the Potency result in [19] was “inactive”. Besides, the Potency in [2] was 39.8 µM (active). Moreover, in assay [12], the outcome was inactive.
Turning to `C[N+](C)(C)CCO`, the Potency result in assay [1], in assay [2], in assay [20], in [4], in assay [5] and in assay [6] was “inactive” throughout. Moreover, the Potency entry in [9], in [10], in [11], in [13], in assay [16] and in assay [17] was “inactive” in each case. The Potency entry in assay [18] and in assay [19] was “inactive” each time.
Regarding `Cc1cccc(Nc2ccccc2C(=O)O)c1C`, the Potency entry in assay [1], in assay [20], in [4], in [5], in assay [6] and in assay [10] was “inactive” each time. The Potency result in [11], in assay [13], in assay [16], in [17], in assay [18] and in [19] was “inactive” each time. Also, in assay [2], the Potency was 79.6 µM (active).
With `COc1ccc(C(=O)c2ccccc2O)c(O)c1`, the Potency entry in [1], in assay [2], in [20], in assay [4], in assay [6] and in assay [7] was “inactive” in each case. The Potency entry in assay [8], in [9], in [10], in assay [11], in assay [14] and in [16] was “inactive” in each case. Further, the Potency result in assay [17], in assay [18] and in assay [19] was “inactive” in each case. Also, in assay [12], the compound was called inactive. For the same compound, the activity change, positive = activation was -1.96% (inactive) in assay [15] (at 42.5 µM (top of the series)) and -27.1% (inactive) in assay [15] (at 92.4 µM (top of the series)).
As for `C=CCCCCCCCCCC`, the Potency entry in [1], in assay [2], in assay [20], in [4], in assay [5] and in [6] was “inactive” throughout. The Potency entry in [10], in assay [11], in assay [13], in assay [16], in assay [17] and in assay [18] was “inactive” each time. Besides, the Potency entry in assay [19] was “inactive”. Also, the result in [12] was inactive.
For the compound `Cc1ccc(C(C)(C)C)cc1`, the Potency result in assay [1], in assay [2], in [3], in assay [4], in assay [5] and in assay [6] was “inactive” each time. The Potency entry in assay [9], in assay [10], in [11], in assay [13], in assay [16] and in [17] was “inactive” each time. Besides, the Potency entry in assay [18] and in [19] was “inactive” each time. Moreover, the outcome in assay [12] was inactive.
For `Clc1ccc(Sc2cc(Cl)c(Cl)cc2Cl)cc1`, the Potency entry in assay [1], in assay [2], in assay [20], in assay [4], in [6] and in assay [9] was “inactive” in each case. In addition, the Potency entry in assay [10], in [11], in [13], in assay [16], in assay [17] and in assay [18] was “inactive” in each case. Moreover, the Potency result in [19] is “inactive”. For the same compound, the compound was classed as inactive in [12].
